Results published in the OligoGym collection.
Further: reference of the scale not given here.

These sequences were tested against ZBTB24 (assay: pooled miR-30 sensor sort-seq; sequence = guide strand). Conditions: shRNA.
TTAACCACAAAGTTTTGTCTAT gave a sensor-assay potency score (higher = more potent) of -0.0895. Sequence TGTAGCTGAAGAATATTCCTGA has a sensor-assay potency score (higher = more potent) of 0.823. TTGGAAGTCTGTGTAAGCCTTT was tested, and the sensor-assay potency score (higher = more potent) was -0.108. With TTGTACTTAAAGACCTTGCCAC the sensor-assay potency score (higher = more potent) was -0.0819. TTAGGGATAACAACCACTGGGG gave a sensor-assay potency score (higher = more potent) of -0.555.

The sequences below were run against ZBTB39 in the same assay as above. Conditions: shRNA.
Sequence TTAAGTACACAGACCACCCAGC has a sensor-assay potency score (higher = more potent) of -0.108. Work on TTCAACACTAGCAAAAACCTGT yielded a sensor-assay potency score (higher = more potent) of -0.0406. TTAGACATCTACTATTTGGGGA showed a sensor-assay potency score (higher = more potent) of 0.801. TTAAACACAACACAGAACAGAA showed a sensor-assay potency score (higher = more potent) of -0.952. For TATTATGCTAGAGACAATCTGG, the sensor-assay potency score (higher = more potent) was 0.145. Sequence TAGAACTTTCTTGCACACCTGG has a sensor-assay potency score (higher = more potent) of -0.103. Sequence TTGCTTGTGAAACAGCCCGGGG has a sensor-assay potency score (higher = more potent) of -1.25. TAGTGTTTCAAGCAAAACCATT gave a sensor-assay potency score (higher = more potent) of -1.46. In the case of TAAAGAAACATCAAAATCGAGT, the sensor-assay potency score (higher = more potent) is reported as -0.558. With AAGTCCACCACATAGGTCCTGG the sensor-assay potency score (higher = more potent) was -0.52. For TTAGTTTCACACATGTCGCAGG, the sensor-assay potency score (higher = more potent) was -0.128. In the case of TAAGCAGACACCAACATCCCTG, the sensor-assay potency score (higher = more potent) is reported as -0.047.

These sequences were tested against ZBTB5 in the same assay as above. Conditions: shRNA.
TACTTGATTACTTCTATGCTAT showed a sensor-assay potency score (higher = more potent) of 0.0849. Work on TTACAAACTACTTTCTGACTGC yielded a sensor-assay potency score (higher = more potent) of 0.686. Sequence TAGGTTATTTGTGACTTCCAAA has a sensor-assay potency score (higher = more potent) of -1.29. Work on TTGATAGAACTTTATGATCTGT yielded a sensor-assay potency score (higher = more potent) of 0.242. ATCAAAACTAGTCTCAACCTGA was tested, and the sensor-assay potency score (higher = more potent) was 0.322. Work on TTTTGCATCACTATACAGGGAT yielded a sensor-assay potency score (higher = more potent) of 0.397. Work on TAATCTGTCGTCGAAAACGGTA yielded a sensor-assay potency score (higher = more potent) of -0.933. For TTTGGTTAATCTGTCGTCGAAA, the sensor-assay potency score (higher = more potent) was -0.689. For TTAATCTCACAAGACACTGGTC, the sensor-assay potency score (higher = more potent) was -0.0713. TTAAGTAATGTTTACATGCCTT was tested, and the sensor-assay potency score (higher = more potent) was -0.579. TACAATGACACAATCACAGAGC gave a sensor-assay potency score (higher = more potent) of 0.0287. TGCACTTTGACAGAACATCTGC showed a sensor-assay potency score (higher = more potent) of -0.0496.

The sequences below were run against ZBTB8A in the same assay as above. Conditions: shRNA.
Sequence TTTTTAATGGACTCTTTCCTTG has a sensor-assay potency score (higher = more potent) of -0.893. Work on TTTCTTTCTCACTAATGTCTAA yielded a sensor-assay potency score (higher = more potent) of -0.493. TAAATCTTTTTCCACAAGCTTG was tested, and the sensor-assay potency score (higher = more potent) was -1.26. Sequence TCACAAAATACATCTTGCCTGC has a sensor-assay potency score (higher = more potent) of -0.43. Work on TAGCGAATAATACATTTCGATG yielded a sensor-assay potency score (higher = more potent) of -1.75. TTCTACAATCTCCACATAGGAT gave a sensor-assay potency score (higher = more potent) of -0.772. TAAAGTAGCCGCTACTAGCGAA was tested, and the sensor-assay potency score (higher = more potent) was -0.929. Work on TACACTTATGACATCAGTCATC yielded a sensor-assay potency score (higher = more potent) of -0.715. TTCAGCATCAATCTGTGCTTGT gave a sensor-assay potency score (higher = more potent) of 0.622. In the case of TTGACTTATAATGAGTAACTTC, the sensor-assay potency score (higher = more potent) is reported as -0.468. TAAAAGTCTTACATACACTTAT was tested, and the sensor-assay potency score (higher = more potent) was -0.256.
